Results published in the supplement of paper PMC10849652.
The full data set covers some 8,800 targets. This sample favours those with a hit. About 0.5% of all pairs of compound and target were hits.

How the values were obtained:
Experiment in all cases: log2 fold change, soluble protein after heating vs DMSO (PISA); higher = thermal stabilisation; K562 lysate, 10 uM; active = over 0.2 and 3.5 SD of the protein, either way, in both replicates (recomputed)
[1] = compound: CN1CC[C@H](c2c(O)cc(O)c3c(=O)cc(-c4ccccc4Cl)oc23)[C@H](O)C1 [alvocidib]
Method in brief: (§1)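 Thermal stability, expressed as log-two fold change relative to solvent controls, is given from duplicates. Crude K562 extract in PBS pH 7.4 with 1 mM MgCl2, at 1 mg/mL protein, was treated with 10 μM compound for 30 min and heated in aliquots for 3 min across 48°C-58°C. After pooling, adjustment to 0.5% NP-40 at 4°C and centrifugation at 21,000xg for 90 min, supernatant protein was measured by TMTpro 16plex LC-MS/MS with channel sums equalised.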

[2] = compound: CN1CCc2c(c3ccccc3n2Cc2ccc(C(=O)NO)cc2)C1 [Tubastatin A]
Method in brief: as §1

[3] = compound: CNC(=O)C1=CC=CC=C1NC2=NC(=NC=C2Cl)NC3=C(C=C(C=C3)N4CCOCC4)OC
Method in brief: as §1

[4] = compound: COc1cc(Nc2ncc3c(n2)-c2ccc(Cl)cc2C(c2c(F)cccc2OC)=NC3)ccc1C(=O)O [alisertib]
Method in brief: as §1

[5] = compound: COc1cc2ncnc(Nc3ccc(F)c(Cl)c3)c2cc1OCCCN1CCOCC1 [gefitinib]
Method in brief: as §1

[6] = compound: CNC(=O)c1ccc(Nc2ncc(C(F)(F)F)c(NCc3nccnc3N(C)S(C)(=O)=O)n2)cc1 [defactinib]
Method in brief: as §1

[7] = compound: COC(=O)N[C@@H](C)CNc1nccc(-c2cn(C(C)C)nc2-c2cc(Cl)cc(NS(C)(=O)=O)c2F)n1 [encorafenib]
Method in brief: as §1

[8] = compound: COC(=O)[C@H](CCSC)NC(=O)C1=C(C=C(C=C1)NC[C@H](CS)N)C2=CC=CC=C2
Method in brief: as §1

[9] = compound: COc1cc2nc(-c3cc(F)ccc3O)nc(N[C@@H]3CNC[C@H]3C(C)(C)O)c2cc1OC
Method in brief: as §1

[10] = compound: CNc1nc(-c2ccc3c(N)n[nH]c3c2)cc(N2C[C@@H](C(=O)NC3CCCCC3)CC[C@H]2C)n1
Method in brief: as §1

Measured: log2 fold change

TPD52L2 isoform 3 (UniProt O43399)
Sequence of UniProt O43399 (O43399 whole entry, looked up): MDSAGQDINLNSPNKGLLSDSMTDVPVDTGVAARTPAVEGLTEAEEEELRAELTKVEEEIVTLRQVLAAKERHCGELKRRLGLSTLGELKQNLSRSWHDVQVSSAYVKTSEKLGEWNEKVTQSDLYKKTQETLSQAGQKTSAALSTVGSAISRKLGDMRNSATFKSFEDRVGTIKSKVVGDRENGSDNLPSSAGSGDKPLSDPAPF
inactive: [1] 0.127 | [2] 0.165 | [3] 0.144 | [4] 0.094 | [5] -0.244

TMC1 (UniProt Q8TDI8)
Sequence of UniProt Q8TDI8 (Q8TDI8 whole entry, looked up): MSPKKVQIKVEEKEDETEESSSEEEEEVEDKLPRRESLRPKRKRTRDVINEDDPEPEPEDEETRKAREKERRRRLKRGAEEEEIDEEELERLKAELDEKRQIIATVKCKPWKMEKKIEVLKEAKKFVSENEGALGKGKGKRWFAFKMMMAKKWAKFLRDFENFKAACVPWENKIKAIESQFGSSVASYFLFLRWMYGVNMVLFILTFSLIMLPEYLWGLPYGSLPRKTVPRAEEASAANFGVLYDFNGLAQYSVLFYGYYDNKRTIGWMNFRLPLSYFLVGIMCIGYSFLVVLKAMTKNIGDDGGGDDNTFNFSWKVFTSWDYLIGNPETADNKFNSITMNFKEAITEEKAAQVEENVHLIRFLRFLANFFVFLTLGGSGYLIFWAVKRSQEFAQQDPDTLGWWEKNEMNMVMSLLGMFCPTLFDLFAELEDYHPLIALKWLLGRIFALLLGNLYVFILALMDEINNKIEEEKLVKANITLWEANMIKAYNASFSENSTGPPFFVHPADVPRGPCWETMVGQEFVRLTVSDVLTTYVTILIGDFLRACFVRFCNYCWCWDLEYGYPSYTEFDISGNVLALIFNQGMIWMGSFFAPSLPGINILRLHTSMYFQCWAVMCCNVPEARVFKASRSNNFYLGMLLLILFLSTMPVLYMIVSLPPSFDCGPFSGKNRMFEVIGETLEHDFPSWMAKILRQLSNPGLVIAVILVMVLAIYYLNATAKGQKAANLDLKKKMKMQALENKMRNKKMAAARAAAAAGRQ
inactive: [2] -0.088 | [3] -0.028 | [6] -0.002 | [7] 0.03 | [8] 0.054 | [4] 0.216 | [9] 0.021 | [5] 0.215

TCF3 isoform 2 (UniProt P15923)
inactive: [2] 0.055 | [3] 0.214

TRAF7 (UniProt Q6Q0C0)
inactive: [1] 0.058 | [2] -0.008 | [6] 0.141 | [10] 0.025 | [7] 0.015 | [8] -0.11 | [4] -0.05 | [5] -0.099

TM2D3 (UniProt Q9BRN9)
Sequence of UniProt Q9BRN9 (Q9BRN9 whole entry, looked up): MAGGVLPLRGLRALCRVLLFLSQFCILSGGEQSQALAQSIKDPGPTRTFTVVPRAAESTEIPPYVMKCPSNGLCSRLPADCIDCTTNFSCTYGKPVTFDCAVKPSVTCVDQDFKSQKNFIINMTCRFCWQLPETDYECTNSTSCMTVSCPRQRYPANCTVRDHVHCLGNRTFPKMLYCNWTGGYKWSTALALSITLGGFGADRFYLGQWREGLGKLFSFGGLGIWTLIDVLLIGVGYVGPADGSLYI
inactive: [1] -0.291 | [2] -0.125 | [3] 0.008 | [7] -0.116 | [8] -0.116

U2AF1L5 (UniProt P0DN76)
inactive: [1] -0.58 | [2] -0.193 | [3] -0.044 | [10] -0.023 | [7] -0.101 | [8] 0.096 | [4] -0.045 | [9] -0.013 | [5] -0.061

TMEM132A isoform 2 (UniProt Q24JP5)
Sequence of UniProt Q24JP5 (Q24JP5 whole entry, looked up): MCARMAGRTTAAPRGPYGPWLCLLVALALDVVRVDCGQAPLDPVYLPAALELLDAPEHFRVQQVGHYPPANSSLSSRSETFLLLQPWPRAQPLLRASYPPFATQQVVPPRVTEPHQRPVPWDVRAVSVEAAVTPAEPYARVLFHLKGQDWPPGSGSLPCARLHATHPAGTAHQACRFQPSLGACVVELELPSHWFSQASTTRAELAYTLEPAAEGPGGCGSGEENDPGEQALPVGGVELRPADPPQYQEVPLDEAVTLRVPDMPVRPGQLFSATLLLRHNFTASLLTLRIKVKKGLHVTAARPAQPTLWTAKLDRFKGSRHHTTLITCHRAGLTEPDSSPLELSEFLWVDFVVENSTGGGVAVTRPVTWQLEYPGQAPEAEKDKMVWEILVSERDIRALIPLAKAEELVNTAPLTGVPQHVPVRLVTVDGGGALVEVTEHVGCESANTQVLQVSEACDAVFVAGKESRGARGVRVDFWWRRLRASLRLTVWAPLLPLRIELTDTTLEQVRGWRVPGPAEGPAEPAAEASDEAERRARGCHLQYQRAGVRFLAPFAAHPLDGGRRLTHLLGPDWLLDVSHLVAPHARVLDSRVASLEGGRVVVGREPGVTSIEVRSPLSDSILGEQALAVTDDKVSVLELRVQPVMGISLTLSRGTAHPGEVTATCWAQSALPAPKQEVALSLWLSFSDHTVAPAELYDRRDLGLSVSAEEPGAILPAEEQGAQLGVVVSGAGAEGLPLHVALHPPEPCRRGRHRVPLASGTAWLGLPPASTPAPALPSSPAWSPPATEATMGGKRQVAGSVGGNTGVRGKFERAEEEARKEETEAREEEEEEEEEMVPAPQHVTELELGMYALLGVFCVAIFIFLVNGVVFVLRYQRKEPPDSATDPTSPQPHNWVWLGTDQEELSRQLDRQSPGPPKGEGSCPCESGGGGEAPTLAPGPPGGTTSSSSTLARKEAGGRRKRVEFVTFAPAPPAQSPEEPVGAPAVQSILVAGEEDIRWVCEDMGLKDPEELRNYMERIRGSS
active: [9] 1.16
inactive: [1] -0.381 | [2] 0.136 | [3] -0.097 | [7] -0.064 | [8] -0.042

TRPM4 (UniProt Q8TD43)
Sequence of UniProt Q8TD43 (Q8TD43 whole entry, looked up): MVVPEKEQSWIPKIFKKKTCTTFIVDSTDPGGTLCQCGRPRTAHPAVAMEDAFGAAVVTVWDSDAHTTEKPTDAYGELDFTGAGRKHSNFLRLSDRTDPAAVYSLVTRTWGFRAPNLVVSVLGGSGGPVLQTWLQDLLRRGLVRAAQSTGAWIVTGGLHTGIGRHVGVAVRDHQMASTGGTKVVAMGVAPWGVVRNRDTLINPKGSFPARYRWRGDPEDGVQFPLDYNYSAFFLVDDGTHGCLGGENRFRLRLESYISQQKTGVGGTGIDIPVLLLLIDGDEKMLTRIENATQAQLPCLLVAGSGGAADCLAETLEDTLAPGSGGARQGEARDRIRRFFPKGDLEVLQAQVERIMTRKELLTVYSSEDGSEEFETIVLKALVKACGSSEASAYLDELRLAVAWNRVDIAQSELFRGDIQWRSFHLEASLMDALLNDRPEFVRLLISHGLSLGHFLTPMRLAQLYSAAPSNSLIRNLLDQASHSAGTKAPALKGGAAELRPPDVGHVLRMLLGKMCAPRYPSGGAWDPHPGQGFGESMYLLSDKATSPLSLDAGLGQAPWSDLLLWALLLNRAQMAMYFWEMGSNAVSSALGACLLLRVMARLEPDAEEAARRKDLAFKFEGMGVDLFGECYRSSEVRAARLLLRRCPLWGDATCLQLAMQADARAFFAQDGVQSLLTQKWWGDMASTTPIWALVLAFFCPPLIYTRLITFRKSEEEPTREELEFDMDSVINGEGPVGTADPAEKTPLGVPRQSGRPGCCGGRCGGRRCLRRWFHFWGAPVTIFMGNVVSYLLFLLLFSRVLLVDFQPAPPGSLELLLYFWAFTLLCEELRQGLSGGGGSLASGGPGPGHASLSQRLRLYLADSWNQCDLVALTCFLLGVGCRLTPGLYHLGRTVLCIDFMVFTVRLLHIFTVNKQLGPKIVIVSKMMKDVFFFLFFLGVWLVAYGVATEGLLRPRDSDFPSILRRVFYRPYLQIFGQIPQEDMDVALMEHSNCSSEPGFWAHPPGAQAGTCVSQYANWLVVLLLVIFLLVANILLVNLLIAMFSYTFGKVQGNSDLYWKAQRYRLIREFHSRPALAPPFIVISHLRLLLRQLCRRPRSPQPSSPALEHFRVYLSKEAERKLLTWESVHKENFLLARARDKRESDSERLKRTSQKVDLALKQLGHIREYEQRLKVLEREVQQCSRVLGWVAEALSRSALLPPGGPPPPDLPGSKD
inactive: [1] -0.401 | [2] 0.053 | [3] -0.163 | [10] 0.14

UBR4 isoform 4 (UniProt Q5T4S7)
inactive: [2] -0.337 | [3] -0.16 | [6] -0.032 | [10] 0.144 | [7] -0.028 | [8] 0.062 | [9] 0.064

TNIK isoform 5 (UniProt Q9UKE5)
inactive: [1] 0.012 | [2] -0.015 | [10] -0.04 | [9] 0.214

TNFAIP3 (UniProt P21580)
active: [7] 0.276
inactive: [1] 0.005 | [2] -0.076 | [3] 0.022 | [10] -0.009 | [8] 0.228 | [4] 0.002 | [9] 0.031 | [5] -0.028

UBAP2 (UniProt Q5JV08)
inactive: [4] -0.165 | [5] -0.139

TTC37 (UniProt Q6PGP7)
inactive: [2] 0.072 | [3] -0.13 | [6] -0.061 | [10] 0.185 | [4] 0.032 | [9] 0.043 | [5] 0.081

UBAP2L isoform 1 (UniProt Q14157)
Sequence of UniProt Q14157 (Q14157 whole entry, looked up): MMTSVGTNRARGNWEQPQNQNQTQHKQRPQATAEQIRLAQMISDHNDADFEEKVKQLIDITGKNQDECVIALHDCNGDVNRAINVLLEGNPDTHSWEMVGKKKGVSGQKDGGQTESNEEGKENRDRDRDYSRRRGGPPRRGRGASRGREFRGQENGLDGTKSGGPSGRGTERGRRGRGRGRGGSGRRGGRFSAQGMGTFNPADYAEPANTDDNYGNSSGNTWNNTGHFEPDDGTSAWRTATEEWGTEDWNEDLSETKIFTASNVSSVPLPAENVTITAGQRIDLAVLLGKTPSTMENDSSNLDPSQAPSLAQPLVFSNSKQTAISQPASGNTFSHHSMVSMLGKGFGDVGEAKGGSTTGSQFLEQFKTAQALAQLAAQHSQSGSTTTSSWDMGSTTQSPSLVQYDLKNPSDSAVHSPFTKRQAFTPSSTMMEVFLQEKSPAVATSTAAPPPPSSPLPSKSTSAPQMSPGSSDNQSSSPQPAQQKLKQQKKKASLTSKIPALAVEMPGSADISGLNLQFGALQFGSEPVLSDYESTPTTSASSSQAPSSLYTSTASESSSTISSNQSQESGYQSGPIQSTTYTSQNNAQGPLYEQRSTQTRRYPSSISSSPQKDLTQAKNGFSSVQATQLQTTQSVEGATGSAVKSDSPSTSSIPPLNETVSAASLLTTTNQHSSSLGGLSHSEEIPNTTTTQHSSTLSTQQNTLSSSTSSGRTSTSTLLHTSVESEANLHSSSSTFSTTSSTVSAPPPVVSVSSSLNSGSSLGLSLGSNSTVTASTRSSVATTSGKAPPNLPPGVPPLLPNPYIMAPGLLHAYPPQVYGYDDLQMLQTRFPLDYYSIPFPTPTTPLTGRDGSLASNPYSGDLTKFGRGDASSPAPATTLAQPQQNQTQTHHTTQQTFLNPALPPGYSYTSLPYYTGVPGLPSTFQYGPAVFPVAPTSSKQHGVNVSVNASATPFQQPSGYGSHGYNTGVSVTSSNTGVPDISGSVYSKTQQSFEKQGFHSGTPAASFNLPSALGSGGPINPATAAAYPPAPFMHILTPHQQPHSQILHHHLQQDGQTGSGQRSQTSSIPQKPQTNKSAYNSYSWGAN
inactive: [2] -0.006 | [4] 0.032 | [5] -0.088

UBAP2L (UniProt F8W726)
inactive: [6] 0.06 | [9] 0.093

TMEM154 (UniProt Q6P9G4)
inactive: [2] 0.063 | [10] -0.099 | [7] -0.015 | [8] 0.023

TUBB4A (UniProt P04350)
Sequence of UniProt P04350 (P04350 whole entry, looked up): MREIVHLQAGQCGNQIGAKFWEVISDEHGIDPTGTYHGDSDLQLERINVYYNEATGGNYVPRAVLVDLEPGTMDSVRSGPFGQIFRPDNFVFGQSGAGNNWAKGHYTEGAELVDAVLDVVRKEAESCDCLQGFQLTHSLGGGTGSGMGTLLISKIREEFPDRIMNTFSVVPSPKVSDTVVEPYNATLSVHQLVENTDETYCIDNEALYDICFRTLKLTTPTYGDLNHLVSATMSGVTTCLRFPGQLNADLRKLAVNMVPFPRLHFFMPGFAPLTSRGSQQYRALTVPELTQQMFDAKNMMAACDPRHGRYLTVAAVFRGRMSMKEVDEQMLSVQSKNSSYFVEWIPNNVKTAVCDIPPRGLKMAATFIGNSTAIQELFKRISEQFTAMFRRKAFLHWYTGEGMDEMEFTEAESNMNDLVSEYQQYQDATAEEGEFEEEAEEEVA
inactive: [1] -0.006 | [2] -0.113 | [3] -0.029 | [10] 0.051 | [7] -0.027 | [8] 0.112 | [4] 0.021 | [9] -0.002 | [5] 0.101

TCF3 (UniProt X6REB3)
inactive: [1] -0.168 | [6] -0.149

TENM4 (UniProt Q6N022)
inactive: [1] 0.03 | [9] 0.024

TGFBR1 isoform 2 (UniProt P36897)
inactive: [3] 0.156 | [10] -0.004 | [7] -0.017 | [8] 0.077

TMEM14C (UniProt Q9P0S9)
active: [2] -0.463
inactive: [3] 0.033 | [6] 0.205 | [10] 0.011 | [7] 0.004 | [8] 0.022 | [4] -0.011 | [9] -0.168 | [5] 0.003

TNIK (UniProt C9J338)
inactive: [1] -0.155 | [3] -0.211 | [6] -0.014 | [10] 0.306 | [7] -0.012 | [8] 0.005 | [9] 0.076

TBK1 (UniProt Q9UHD2)
active: [3] 0.528
inactive: [2] -0.16 | [6] 0.328 | [10] -0.035 | [7] 0.014 | [8] -0.293 | [4] 0.039 | [9] -0.007 | [5] -0.032

TMPO isoform 2 (UniProt P42167)
inactive: [6] 0.058 | [10] 0.186 | [7] -0.113 | [8] -0.14

UCP2 (UniProt P55851)
inactive: [2] 0.182 | [6] 0.096 | [4] 0.033 | [5] 0.045
